According to PubChem BioAssay (NCI):
The panel holds about 83,000 compounds, 20% with a hit somewhere; the sample as a whole holds those more often.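 Compound tested at a single concentration for 48 hours in 96-well plates; a percent growth value below 10 was scored as active.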 A number with no mark means an inactive call. Calls of active or inactive are those of the source.

tested on: A498 renal; assay: NCI-60 one-dose screen, 48 h (100 = growth as untreated, 0 = no growth, -100 = all killed); settings: 10 µM
Procedure: Growth inhibition of the A498 human tumor cell line is measured as a screen for anti-cancer activity. Cells are grown in 96 well plates and exposed to the test compound for 48 hours. Compounds are tested at a single concentration, which is 10^-5 M for most compounds. The reported endpoint is percent growth (GI% or GIPRCNT), where numbers from 0 - 100% represent growth inhibition, and numbers from -100% - 0 represent cell death. For example, a value of 40 represents 60% growth inhibition. A value of 0 means no net growth occurred over the course of the experiment. A value of -40 indicates 40% of cells at the beginning of the experiment died by the end of the experiment. A value of -100 means all cells are dead at the end of the experiment.
NCI-60 Human Tumor Cell Lines Screen was performed using the standard one-dose NCI protocol, which is described in more detail at https://dtp.cancer.gov/discovery_development/nci-60/default.htm.
Compounds with GIPRCNT values below 10 were considered active. Activity score was based on GIPRCNT using the following formula: […]
Score is 0 for GIPRCNT values of 100 or above, 50 for GIPRCNT values of 0, and 100 for GIPRCNT values of -100.

Structure (SMILES) | growth
Cc1cc(C)c2c(n1)sc1c(Nc3ccc(Cl)cc3)ncnc12 | -9.23% (active)
Clc1ccccc1N=Cc1ccc2c(c1)OCO2 | 102%
CCOCCOCCOCCOCCOCCOCCOCCOCCOCCO (tested in a mixture with another compound) | 32.8%
COc1ccc(-c2nc3sc(C4CC4)nn3c2/C=C2/C(=O)Nc3ccc(OC)cc32)cc1 | 49.4%
O=C1OCC2=C1C(c1cccc(Br)c1)c1cc3c(cc1N2CCO)CCC3 (stereo not given) | -11.2% (active)
COc1ccc(OC)c(NC(=O)c2sc3nc4c(cc3c2N)C(=O)CCC4)c1 | 3.5% (active)
COc1ccc(Cn2c(C(N)=O)cc3c2-c2nc(N)ncc2CCC3)cc1 | 76.2%
CN1c2ccccc2[C@]2(Cc3ccccc3)Cc3ccccc3N[C@H]12 | 113%
CCOC(=O)CNC(=O)CCCCSc1ncnc2nc[nH]c12 | 124%
COc1cc(-c2nc(Nc3nc4ccccc4s3)[nH]c(=O)c2C#N)cc(OC)c1O | 103%
COc1ccc(-c2nc3sccn3c2-c2nc3c([nH]2)C(=O)c2ccccc2C3=O)cc1 | 49.7%
C/C(N)=C(\C#N)C(=O)c1ccccc1 | 91.5%
FC(F)(F)c1ccc2nc(-c3nc(-c4ccccc4)n4ccccc34)[nH]c2c1 | 107%
C=C(C(=O)c1ccccc1)C(NC(C)(C)C)c1ccccc1 (stereo not given) | 94.1%
Cc1cc(C)c(CCc2cc(C)c(C)cc2C)cc1C | 98.7%
Cc1cc(N(CCCNc2ccnc3cc(Cl)ccc23)Cc2cccs2)nc(Cl)n1 | 28.5%
CN(C)Cc1cn(-c2ncc(-c3ccc(C(F)(F)F)cc3)c(NC3CCCCCC3)n2)nn1 | 76.9%
Cc1cccc(Cl)c1NC(=O)c1ccc2nc(NC(=O)NC3CCN(C)CC3)sc2c1 | 104%
CN1CC[C@@H](c2c(O)cc(O)c3c(=O)cc(-c4ccccc4Cl)oc23)[C@@H](O)C1 | -40.8% (active)
Cc1cccc2c(NCCN(C)C)c3cccc(C(=O)NCCN(C)C)c3nc12 | 33.8%

Structure (SMILES) | growth
Cc1cc2ccccc2nc1-c1ccccc1F | 96.2%
O=C(Nc1cccc(-n2cc(-c3ccncc3)c(-c3ccc(O)c(Cl)c3)n2)c1)Nc1cccc(C(F)(F)F)c1 | 76.6%
CC(=O)CSC(C)=O | 99.1%
COc1ccc(/C=C/C(=O)Nc2ccc(-c3nc4ccc(OC)cc4s3)cc2)cc1 | 97.8%
COc1ccc(Oc2nc(NC3CCCC3)nc(Sc3ccc(OC)cc3)n2)cc1 | 65.5%
CSc1nn(-c2ccccc2)c2ncnc(Oc3ccc(C)cc3)c12 | 67.8%
N#Cc1ncc(-c2cc(F)c(F)c(F)c2)c(NC2CCCCCC2)n1 | 52.2%
O=C(O)c1ccc(Cl)cc1Nc1ccc(F)cc1 | 83.7%
C#Cc1ccc(-n2c(/C=C/c3ccc(C(F)(F)F)cc3)nc3ncccc3c2=O)cc1 | 43.7%
O=C(CCCCC[P+](c1ccccc1)(c1ccccc1)c1ccccc1)NC(COC(=O)C(Cl)Cl)(COC(=O)C(Cl)Cl)COC(=O)C(Cl)Cl | 89.7%
Cc1nc2oc3ccccc3c(=O)c2cc1C(=O)NCc1ccccc1 | 92.5%
CCCCCCN1C(=O)C2=C(c3ccc(Cl)cc3)Nc3c(c(C)nn3-c3ccccc3)C2c2ccccc21 (stereo not given) | 87.5%
O=C(Nc1ccncc1)C(=O)c1cn(S(=O)(=O)c2cccc(Cl)c2)c2ccccc12 | 69.4%
O=C(Nc1ccc(CO)cc1)c1ccccc1Nc1ccnc(C(F)(F)F)c1 | 95.7%
CCCCN(CCCC)c1cc(C(=O)CCCCCN)c2ccccc2n1 | 72.6%
CCOCC(=O)C(C#N)c1ccc(Cl)c(Cl)c1 (stereo not given) | 91.6%
Cc1cccc2c1O/C(=C\c1ccc([N+](=O)[O-])o1)C2=O | 49%
CCCCCCCCCCCC[n+]1ccc(C(N)=O)cc1 | 78.9%
C#Cc1ccc(-n2c(/C=C/c3ccc4ccccc4n3)nc3ncccc3c2=O)cc1 | -69.1% (active)
N#Cc1ncc(-c2ccc(C(F)(F)F)cc2)c(NCc2cc(C(F)(F)F)cc(C(F)(F)F)c2)n1 | 15.3%
